# Source: PubChem BioAssay (EPA / NIEHS)
# Inconclusive results are not listed. The source made the active and inactive calls. Rule for the calls, unless noted: active = hit-call score of the fitted dose curve at least 0.9, where 1 is the maximum; inconclusive = response in the unintended direction; inactive = score below 0.9.
# Experiments:
# THRA (gene 7067) [1] = target: THRA (gene 7067) (UniProt P10827); test: TOX21_TRA_COA_Antagonist_Followup_ratio: Tox21 Thyroid Hormone Receptor alpha Antagonism through Coactivator Recruitment Follow-Up Assay, Ratio (AID 2283953)
# Source text: TOX21_TRa_COA_Antagonist_Followup is a secondary assay for specificity for the TOX21_TR_GH3_LUC_Agonist assay. The LanthaScreen TR-FRET TR coactivator assay kits were used to determine TR activity in a cell-free functional assay. A time-resolved fluorescence resonance energy transfer (TR-FRET) signal was indicative of coactivator (SRC-2) recruitment.TOX21_TRA_COA_Antagonist_Followup_ratio is assay component calculated in the TOX21_TRA_COA_Antagonist_Followup assay. The TR-FRET ratio of acceptor emission (ch2) to donor emission (ch1) is indicative of the resonance energy transfer to the fluorescein tag on the coactivator peptide following recruitment to the receptor.Data from the assay component TOX21_TRA_COA_Antagonist_Followup_ratio was analyzed into 1 assay endpoint. This assay endpoint, TOX21_TRA_COA_Antagonist_Followup_ratio, was analyzed in the positive analysis fitting direction relative to DMSO as the negative control and baseline of activity. Using a type of inducible reporter, loss-of-signal activity can be used to understand changes in the reporter gene as they relate to the gene THRA. Furthermore, this assay endpoint can be referred to as a primary readout, because this assay has produced multiple assay endpoints and this ratio serves a reporter gene function to understand target activity. […]
# THRB (gene 7068) [2] = target: THRB (gene 7068) (UniProt P10828); test: TOX21_TRB_BLA_Antagonist_Followup_ratio: Tox21 Thyroid Hormone Receptor beta Antagonism Beta-lactamase (BLA) Follow-Up Assay, Ratio (AID 2283958)
# Summary of the method: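 HEK293T TRb-bla (GAL4 DBD + hTRβ LBD), 2% cs-FBS phenol red-free DMEM, 5 h attach; cpds 11-pt triplicate, 18 h 37C; CCF4-AM 2 h RT; 460/530 ratio vs DMSO; CellTiter-Glo viability same wells.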
# [3] = TOX21_TRB_BLA_Antagonist_Followup_viability: Viability Assessment in the Tox21 Thyroid Hormone Receptor beta Antagonism Beta-lactamase (BLA) Follow-Up Assay (AID 2283961)
# Summary of the method: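 Viability read as CellTiter-Glo ATP luminescence (loss of signal = cytotoxicity) in the same plates as the TRβ-bla readout. TRβ-LBD/GAL4 UAS-bla HEK293T cells were exposed to compounds, 11 concentrations in triplicate, for 18 h at 37C/5% CO2.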
# THRB (gene 7068) [4] = target: THRB (gene 7068) (UniProt P10828); test: TOX21_TRB_COA_Antagonist_Followup_ratio: Tox21 Thyroid Hormone Receptor beta Antagonism through Coactivator Recruitment Follow-Up Assay, Ratio (AID 2283967)
# Summary of the method: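 Cell-free TR-FRET: GST-TRb LBD (5.0 nM) with fluorescein-SRC-2 peptide (200 nM) and Tb anti-GST antibody (2 nM), 0.10% BSA. 520:495 nm emission ratio normalized to DMSO (0%) and T3 (100%).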
# THRA (gene 7067) [5] = target: THRA (gene 7067) (UniProt P10827); test: TOX21_TRA_COA_Agonist_Followup_ratio: Tox21 Thyroid Hormone Receptor alpha Agonism through Coactivator Recruitment Follow-Up Assay, Ratio (AID 2283948; active = hit-call score of the fitted dose curve at least 0.9, where 1 is the maximum; inactive = score below 0.9)
# Summary of the method: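 GST-TRa LBD 2.5 nM + 0.10% BSA + cpd; add fluorescein-SRC-2 200 nM, Tb-anti-GST 2 nM. TR-FRET ex 340, em 520/495 ratio. Norm: DMSO 0%, T3 100%; gain-of-signal fit.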
# THRB (gene 7068) [6] = target: THRB (gene 7068) (UniProt P10828); test: TOX21_TRB_BLA_Agonist_Followup_ratio: Tox21 Thyroid Hormone Receptor beta Agonism Beta-lactamase (BLA) Follow-Up Assay, Ratio (AID 2283954)
# Summary of the method: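 Human TRβ LBD–GAL4 DBD fusion in GeneBLAzer UAS-bla HEK293T cells; 11 concentrations in triplicate, 18 h at 37°C/5% CO2, T3 as agonist control. CCF4-AM substrate 2 h at room temperature; 460:530 nm ratio fitted for gain of signal versus DMSO.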
# [7] = TOX21_TRB_BLA_Agonist_Followup_viability: Viability Assessment in the Tox21 Thyroid Hormone Receptor beta Agonism Beta-lactamase (BLA) Follow-Up Assay (AID 2283956)
# Summary of the method: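 TRb-bla HEK293T cells (GAL4-DBD/human TRb LBD) in 2% charcoal-stripped FBS medium were exposed 18 h at 37C to 11 concentrations in triplicate. CellTiter-Glo ATP luminescence was read after 30 min at room temperature, with bidirectional fitting against DMSO.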
# THRB (gene 7068) [8] = target: THRB (gene 7068) (UniProt P10828); test: TOX21_TRB_COA_Agonist_Followup_ratio: Tox21 Thyroid Hormone Receptor beta Agonism through Coactivator Recruitment Follow-Up Assay, Ratio (AID 2283963; active = hit-call score of the fitted dose curve at least 0.9, where 1 is the maximum; inactive = score below 0.9)
# Summary of the method: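 First, the GST-fused TRβ ligand-binding domain (5.0 nM) was incubated with test compound in 0.10% BSA. Next, fluorescein-tagged SRC-2 peptide (200 nM) and terbium anti-GST antibody (2 nM) were added. Finally, TR-FRET emission ratios were normalized against DMSO and T3 controls.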
# [9] = target: Retinoic acid receptor RXR-alpha (Homo sapiens) (UniProt P19793); test: TOX21_TR_RXR_BLA_Agonist_Followup_ratio: Tox21 Thyroid Hormone Receptor beta Retinoid X Receptor alpha (RXRa) Agonism Beta-lactamase (BLA) Follow-Up Assay, Ratio (AID 2283968)
# Summary of the method: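 HEK293T RXRa-bla, qHTS; cpd 11-pt conc. in triplicate, 16 h 37C/5% CO2; CCF4-AM 2 h RT; ratio 460:530 nm; agonist direction vs DMSO; 9-cis retinoic acid as positive control.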
# [10] = TOX21_TR_RXR_BLA_Agonist_Followup_viability: Viability Assessment in the Tox21 Thyroid Hormone Receptor beta Retinoid X Receptor alpha (RXRa) Agonism Beta-lactamase (BLA) Follow-Up Assay (AID 2283970)
# Summary of the method: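 Cells: HEK293T RXRa-UAS-bla, 2,500/well; medium phenol red-free DMEM + 2% charcoal-stripped FBS; 16h, 37C/5% CO2; qHTS concentration series. Read: CellTiter-Glo luminescence (ATP); bidirectional fit, DMSO = baseline.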
# Sequence of THRB (gene 7068) (P10828 whole entry, looked up, the tested form may be a part): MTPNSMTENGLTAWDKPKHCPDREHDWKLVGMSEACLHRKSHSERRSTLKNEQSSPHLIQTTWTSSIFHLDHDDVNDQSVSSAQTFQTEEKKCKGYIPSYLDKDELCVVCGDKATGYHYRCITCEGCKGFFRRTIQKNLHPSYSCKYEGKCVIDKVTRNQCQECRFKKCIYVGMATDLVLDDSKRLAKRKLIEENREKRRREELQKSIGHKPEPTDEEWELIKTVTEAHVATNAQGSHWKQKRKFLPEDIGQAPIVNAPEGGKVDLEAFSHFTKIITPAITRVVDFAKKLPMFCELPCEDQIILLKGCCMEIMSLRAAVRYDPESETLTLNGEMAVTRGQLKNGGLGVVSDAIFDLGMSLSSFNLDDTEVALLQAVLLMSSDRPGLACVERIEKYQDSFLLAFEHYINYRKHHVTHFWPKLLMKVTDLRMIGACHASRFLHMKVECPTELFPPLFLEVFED
# Sequence of THRA (gene 7067) (P10827 whole entry, looked up, the tested form may be a part): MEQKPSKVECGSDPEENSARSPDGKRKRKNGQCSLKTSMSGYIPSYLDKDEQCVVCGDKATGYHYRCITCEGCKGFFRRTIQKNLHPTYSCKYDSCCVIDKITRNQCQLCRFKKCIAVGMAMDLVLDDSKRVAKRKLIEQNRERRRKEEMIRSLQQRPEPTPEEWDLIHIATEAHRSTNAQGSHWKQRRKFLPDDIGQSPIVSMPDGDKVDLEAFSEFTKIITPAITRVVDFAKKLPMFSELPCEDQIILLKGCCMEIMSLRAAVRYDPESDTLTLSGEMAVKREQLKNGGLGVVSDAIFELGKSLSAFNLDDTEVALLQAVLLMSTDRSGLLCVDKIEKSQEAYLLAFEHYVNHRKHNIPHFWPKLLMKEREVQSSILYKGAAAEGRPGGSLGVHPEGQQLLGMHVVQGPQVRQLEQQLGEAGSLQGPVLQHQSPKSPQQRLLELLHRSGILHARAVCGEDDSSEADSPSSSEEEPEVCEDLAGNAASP
# Sequence of Retinoic acid receptor RXR-alpha (Homo sapiens) (P19793 whole entry, looked up): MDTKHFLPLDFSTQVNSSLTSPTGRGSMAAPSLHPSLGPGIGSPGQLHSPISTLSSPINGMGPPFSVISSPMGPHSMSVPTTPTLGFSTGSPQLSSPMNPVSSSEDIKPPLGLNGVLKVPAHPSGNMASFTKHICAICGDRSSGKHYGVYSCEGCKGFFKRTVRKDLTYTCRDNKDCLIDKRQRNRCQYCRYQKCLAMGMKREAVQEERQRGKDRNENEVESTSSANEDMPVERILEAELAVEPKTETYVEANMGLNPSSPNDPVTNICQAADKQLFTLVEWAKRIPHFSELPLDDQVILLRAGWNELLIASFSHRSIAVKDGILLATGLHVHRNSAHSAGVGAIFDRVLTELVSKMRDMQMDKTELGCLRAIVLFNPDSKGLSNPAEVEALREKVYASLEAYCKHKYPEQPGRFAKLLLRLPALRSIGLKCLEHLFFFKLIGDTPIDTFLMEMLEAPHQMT
smiles,measurement,setting,value
CSC1=N[C@@](C)(c2ccccc2)C(=O)N1Nc1ccccc1,outcome,THRA (gene 7067) [1],inactive
same,outcome,THRB (gene 7068) [2],inactive
same,outcome,[3],inactive
same,outcome,THRB (gene 7068) [4],inactive
C[N+]1(C)CCCCC1,outcome,THRA (gene 7067) [5],inactive
same,outcome,THRB (gene 7068) [6],inactive
same,outcome,[7],inactive
same,outcome,THRB (gene 7068) [8],inactive
same,outcome,[9],inactive
same,outcome,[10],inactive
C=C(C)[C@H]1Cc2c(ccc3c2O[C@@H]2COc4cc(OC)c(OC)cc4[C@@H]2C3=O)O1,AC50,THRB (gene 7068) [2],1.52 µM (active)
same,AC50,[3],6.16 µM (active)
same,outcome,THRB (gene 7068) [4],inactive
CON=C(C(=O)OC)c1ccccc1CON=C(C)c1cccc(C(F)(F)F)c1,outcome,THRB (gene 7068) [2],inactive
same,outcome,[3],inactive
same,outcome,THRB (gene 7068) [4],inactive
